Bioassay records (PubChem BioAssay)
Shown are actives, neighbours in structure and some others; about 9% of the full set was active somewhere.
ALOX12 inh = Primary qHTS assay for inhibitors of human arachidonate 12S-lipoxygenase (ALOX12): Round 2; purified 12hLO, xylenol orange hydroperoxide absorbance; Potency, µM (highest dose often 108 µM), for inactives: top-dose activity change, negative = inhibition, usual class: inhibitors; actives 1.1% (n = 580,000); AID 1671190, 2021; further: on the % scale 0 is the no-effect control and ±100 the full control effect
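Purified human 12hLO (150 nM final) in 25 mM Hepes, 0.01% Triton X-100, pH 7.0 was preincubated 15 min at room temperature with compound. Then 40 uM arachidonic acid was added, 30 min. Hydroperoxide was read by Fe-XO absorbance ratio 573/405 nm.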
JMJD2A Tudor inh = qHTS Assay for Inhibitors of JMJD2A-Tudor Domain; Lysine-specific demethylase 4A (Homo sapiens), O75164; AlphaScreen JMJD2A-Tudor / H3K4me3 peptide binding; Potency, µM (doses to about 114 µM), for the others: top-dose activity change, negative = inhibition, actives largely listed as inhibitors; actives 4.4% (n = 390,000); further: on the % scale 0 is the no-effect control and ±100 the full control effect; nearly all actives have a fitted effect of over 50% in size
Target sequence (O75164 whole entry, looked up, the tested form may be a part): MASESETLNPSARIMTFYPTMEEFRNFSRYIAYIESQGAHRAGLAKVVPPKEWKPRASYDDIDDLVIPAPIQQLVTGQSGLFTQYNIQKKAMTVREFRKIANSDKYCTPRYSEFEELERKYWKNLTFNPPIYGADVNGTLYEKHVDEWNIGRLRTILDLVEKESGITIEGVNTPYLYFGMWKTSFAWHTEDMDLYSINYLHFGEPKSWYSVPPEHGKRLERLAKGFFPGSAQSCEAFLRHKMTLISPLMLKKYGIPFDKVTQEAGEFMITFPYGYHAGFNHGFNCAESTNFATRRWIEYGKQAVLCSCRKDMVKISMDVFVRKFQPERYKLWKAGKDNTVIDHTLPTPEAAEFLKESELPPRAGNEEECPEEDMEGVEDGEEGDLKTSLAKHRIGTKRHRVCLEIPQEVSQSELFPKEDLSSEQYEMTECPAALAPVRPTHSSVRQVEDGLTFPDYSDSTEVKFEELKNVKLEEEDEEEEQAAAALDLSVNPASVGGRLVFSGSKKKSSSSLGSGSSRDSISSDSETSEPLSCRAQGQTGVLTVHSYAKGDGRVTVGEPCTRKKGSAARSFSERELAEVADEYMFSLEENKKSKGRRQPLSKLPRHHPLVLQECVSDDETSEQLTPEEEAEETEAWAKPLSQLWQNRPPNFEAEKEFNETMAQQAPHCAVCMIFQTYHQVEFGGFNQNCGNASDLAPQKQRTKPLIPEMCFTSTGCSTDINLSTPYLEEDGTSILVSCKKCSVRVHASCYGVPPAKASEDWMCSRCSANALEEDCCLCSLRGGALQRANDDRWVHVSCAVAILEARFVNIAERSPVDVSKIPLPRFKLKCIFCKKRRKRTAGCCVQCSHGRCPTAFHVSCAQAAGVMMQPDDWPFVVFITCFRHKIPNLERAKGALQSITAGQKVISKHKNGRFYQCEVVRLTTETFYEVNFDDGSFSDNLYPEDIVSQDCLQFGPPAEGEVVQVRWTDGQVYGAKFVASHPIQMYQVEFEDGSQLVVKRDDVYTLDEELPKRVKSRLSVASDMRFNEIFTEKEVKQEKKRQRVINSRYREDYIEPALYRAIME
BAZ2B block = qHTS Assay for Inhibitors of BAZ2B; Potency, µM (top dose mostly 114 µM), for inactives: at the top dose activity change, negative = inhibition, actives largely listed as inhibitors; Bromodomain adjacent to zinc finger domain protein 2B (Homo sapiens), Q9UIF8; actives 4.4% (n = 360,000); AlphaScreen BAZ2B-H3K14Ac peptide displacement; further: on the % scale 0 is the no-effect control and ±100 the full control effect; nearly all actives have a fitted effect of over 60% in size
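BAZ2B 50 nM plus b-H3(5-23)K14Ac 50 nM, PBS pH 7.4/0.01% Tween-20, 30 min RT; compound added (max 110 uM), 30 min RT; streptavidin donor/Ni-chelate acceptor beads 10 ug/mL final, 20 min dark; AlphaScreen read.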
HP1b chromo inh = HTS for Inhibitors of HP1-beta Chromodomain Interactions with Methylated Histone Tails. Chromobox protein homolog 1 (Homo sapiens), P83916. AlphaScreen HP1-beta / biotin-H3K9me3 peptide binding. Potency, µM (series often up to 114 µM), without a hit: at the top dose activity change, negative = inhibition, hits mostly inhibitors. actives 0.56% (n = 390,000); further: nearly all actives have a fitted effect of over 70% in size
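Compound inhibition of the preformed complex between 50 nM HP1-beta and 50 nM biotinylated H3K9me3 peptide was read by AlphaScreen. Buffer was PBS pH 7.4 with 0.01% Tween-20. Incubations ran 30 min at room temperature, with 10 ug/mL donor/acceptor beads.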
G9a block = qHTS Assay for Inhibitors of Histone Lysine Methyltransferase G9a. Histone-lysine N-methyltransferase EHMT2 (Homo sapiens), Q96KQ7. G9a H3K9 monomethylation, AlphaScreen, 2 h. Potency, µM (series often up to 102 µM), for inactives: top-dose activity, negative = inhibition, most hits filed as inhibitors. actives 8.8% (n = 350,000). AID 504332, 2011; further: on the % scale 0 is the no-effect control and ±100 the full control effect; nearly all actives have a fitted effect of over 75% in size
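Readings reflect AlphaScreen signal from monomethyl-H3K9 antibody detection. HMT at 20 nM; substrate b-H3K9 500 nM; cofactor SAM 20 uM; 2 h RT reaction; compounds tested as titrations in qHTS with 15 min preincubation.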
PLK1 PBD block = qHTS for Inhibitors of PLK1-PDB (polo-like kinase 1 - polo-box domain): Primary Screen; Potency, µM, for inactives: max response, negative = inhibition, most hits filed as inhibitors; AID 720504, 2013; Serine/threonine-protein kinase PLK1 (Homo sapiens), P53350; Plk1 PBD binding of FITC phosphopeptide, fluorescence polarization; actives 2.8% (n = 360,000); further: series mostly up to about 57 µM; on the % scale 0 is the no-effect control and ±100 the full control effect; nearly all actives have a fitted effect of over 65% in size
* marks the source's active call; other numbers are inactive results; u = inconclusive; x = no result given; ! = not confirmed by another sample; [ ] = dose if it differs, or a comment. The call rests on the fitted dose curve; in most records, active means well fitted curve in the direction sought with a large enough effect; inconclusive means small, poorly fitted or top-dose-only effect, or another doubt; inactive means no such curve, though single readings can be large; an effect the other way counts as inactive or inconclusive. Potency means the concentration at half of the fitted maximal effect.

SMILES | ALOX12 inh | JMJD2A Tudor inh | BAZ2B block | HP1b chromo inh | G9a block | PLK1 PBD block
Fc1ccc([C@@H]2Nc3ccccc3[C@@H]3C=CC[C@@H]32)cc1 | 1% | u | -35% | 16% | 2.2µM* | x
CCOC(=O)c1c(NC(=O)c2ccccc2C)sc2c1CC(C)(C)OC2 | u | 60% | 53% | 45% | u | 21µM*
CCC(=O)Nc1sc2c(c1C(=O)Nc1ccc(OC)cc1)CCC(C(C)(C)C)C2 (centres undefined) | 26% | -19% | 0% | 18% | -14%[59 µM] | x
O=C(CNS(=O)(=O)c1ccc(F)cc1)Nc1ccc(C(F)(F)F)cc1 | -5% | -5% | -5% | 30% | 21%[59 µM] | -4%
Cc1ccccc1C(=O)N1CCc2nc(C(C)C)nc(-c3ccc(O)cc3)c2CC1 | -7% | x | x | x | x | x
Cc1cc(C)c(NC(=O)CSc2nc3ccc(N4C(=O)c5ccccc5C4=O)cc3s2)c(C)c1 | 0% | 9% | -12% | 25% | -3%[59 µM] | -2%
O=C(CCSCc1ccccc1Cl)N1CCN(c2cccc(Cl)c2)CC1 | u | 5% | 20% | 35% | -6%[59 µM] | -3%
O=C(NC(=S)Nc1ccccc1N1CCOCC1)c1ccc(-c2cccc(Cl)c2)o1 | 40µM* | -29% | -8% | 4% | 22%[59 µM] | 0%
COc1ccc(/C=N/NC(=O)CCn2c3ccccc3c3ccccc32)cc1O | 1% | u | -23% | -2% | 13%[59 µM] | 0%
COc1ccccc1N1CCN(C(=O)C2CC(=O)N(c3n[nH]c4cccc(F)c34)C2)CC1 (centres undefined) | -13% | x | x | x | x | x
CCOC(=O)C1=C(COC(=O)c2cc(OC)c(OC)c(OC)c2)NC(=O)NC1C (centres undefined) | -4% | -23% | 8% | 1% | -38% | -5%
O=C(/C=C/c1ccccc1)Oc1ccccc1C(=S)N1CCOCC1 | -1% | -30% | -30% | -2% | 50µM* | -19%
COc1ccc(C2=NO[C@@H]3C(=O)N(c4ccc5c(c4)OCCO5)C(=O)[C@H]23)cc1OC | -1% | 25% | 3% | 16% | -31%[12.7 µM] | -8%
CC(Sc1nnc(N)s1)c1ccccc1Cl (centres undefined) | 16%[57.4 µM] | -4% | -1% | 90% | 40µM* | u
Cc1ccc(C2NC(=O)N(CC(=O)Nc3ccc(Br)c(C)c3)C3=C2C(=O)OC3)cc1 (centres undefined) | 8.9µM* | x | x | x | x | x
Cc1cccc(OCC(=O)N2CCC3(CC2)NC(=O)N(c2ccc(F)cc2)N3)c1 | 4.5µM* | x | x | x | x | x
Oc1ccccc1C=NNC(=S)NN=Cc1ccccc1O | u | 20µM* | x | -16%[57 µM] | x | 0%
Cc1ccc(C)c(CN2CCN(c3ncccn3)CC2)c1 | u | 20µM* | u | u | x | -23%
Cc1cc2nc(NC3=NCN(CCO)CN3)nc(C)c2cc1C | 7% | x | x | x | x | x
CCC(=O)N(C1=C(NC(C)C)C(=O)c2ccccc2C1=O)C(C)C | -21% | -24% | -31% | 0% | 45µM* | -1%
Cc1cc(C(=O)COC(=O)C2=COCCO2)c(C)n1-c1cccc(F)c1 | -3% | -34% | u | -17% | 56µM* | 3%
CC1CN(S(=O)(=O)c2cccc(-c3csc(-c4ccccc4)n3)c2)CC(C)O1 (centres undefined) | 321% | -1% | 0% | -5% | 18µM* | -28%
CC(=NNc1ccc2ccccc2n1)c1ccccc1O | u | -22% | x | 26% | x | 5%
Cc1ccc(NC2CC(=O)N(c3ccc(C)cc3)C2=O)cc1 (centres undefined) | 16% | 8%[11.4 µM] | 6% | -24% | -3% | u
c1ccc(-c2nc(-c3cccnc3)n[nH]2)cc1 | 26% | x | -1% | x | 21%[59 µM] | x
SMILES | ALOX12 inh | JMJD2A Tudor inh | BAZ2B block | HP1b chromo inh | G9a block | PLK1 PBD block
O=C(C1=C(O)C(=O)N(c2nc3ccc(Cl)cc3s2)C1c1ccco1)c1ccco1 (centres undefined) | 7.9µM*! | 13µM* | 45µM* | 28µM* | u | 21µM*
O=C(/C=C/c1ccc([N+](=O)[O-])cc1)NCc1ccco1 | u | -21% | -33% | 24% | 14%[59 µM] | -2%
O=C(O)CSc1nnc(Nc2ccccc2)n1-c1ccccc1 | -19% | 7%[57.1 µM] | -1% | 45% | u | -9%
O=C(c1noc2c1CCc1ccccc1-2)N1CCCc2ccccc21 | 25% | 27% | 6% | 50% | 22%[2.33 µM] | 3%
COc1cc(/C=C2\Oc3cc(OS(C)(=O)=O)ccc3C2=O)cc(OC)c1OC | 17% | x | x | x | x | x
CCOc1ccc(Nc2nc(N3CCOCC3)nc(N3CCOCC3)n2)cc1 | -8% | -9% | -17% | 15% | 6% | -9%
COc1cc(/C=C2/C(=O)NN(c3ccccc3)C2=O)cc(Br)c1O | 0% | u | u | -24% | 40µM* | -8%
CC(=O)Nc1ccc2c(c1)ncn2-c1ccccc1 | 0% | -12% | -9% | 24% | u | -6%
Cc1cc(C)cc(NS(=O)(=O)c2ccc3[nH]cc(C(=O)NC4CCCCC4)c(=O)c3c2)c1 | u | -28% | x | 16% | -34%[59 µM] | x
COC(=O)CN1C(=O)[C@H]2[C@@H](c3ccc(C)o3)N3C(=O)CN(Cc4ccccc4)C(=O)[C@@]3(C)[C@H]2C1=O | -1% | -22% | -22% | 37% | 45µM* | -12%
S=c1[nH]nc(Cc2ccc(Cl)cc2)n1-c1ccc2c(c1)OCCO2 | -27% | u | u | 8% | x | -4%
COc1ccc(Nc2ncc(C(=O)Nc3cccc(Cl)c3)c3ccccc23)cc1 | 0% | 79µM* | 79µM* | 6% | -4%[59 µM] | x
COc1cccc(CNC(=O)CN2C(=O)NC(c3ccccc3)(c3ccccc3)C2=O)c1 | -9% | 0% | 7% | 17% | -4% | -5%
COc1ccc(C(=O)c2c[nH]c3ccccc23)cc1 | 17% | -1% | 0% | 18% | 1%[59 µM] | -6%
CCOc1ccc(-c2[nH]ncc2Oc2ccccc2OCC)c(O)c1 | 0% | -29% | x | 26% | 6%[59 µM] | -5%
CN(C)CCCN(C(=O)COc1ccccc1)c1nc2cc3c(cc2s1)OCO3 | 159% | -15% | -33% | 9% | 50µM* | -5%
